High-throughput results as filed in PubChem.
BAZ2B block: blocks human BAZ2B. actives 4.4% (n = 360,000). Q9UIF8. AlphaScreen BAZ2B-H3K14Ac peptide displacement. Potency, µM (series often up to 114 µM), for inactives: at the top dose activity change, negative = inhibition, actives largely listed as inhibitors. AID 504333; further: on the % scale 0 is the no-effect control and ±100 the full control effect; nearly all actives have a fitted effect of over 60% in size
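BAZ2B 50 nM plus b-H3(5-23)K14Ac 50 nM, PBS pH 7.4/0.01% Tween-20, 30 min RT; compound added (max 110 uM), 30 min RT; streptavidin donor/Ni-chelate acceptor beads 10 ug/mL final, 20 min dark; AlphaScreen read.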
JMJD2A Tudor: inhibitors of human JMJD2A Tudor domain. AlphaScreen JMJD2A-Tudor / H3K4me3 peptide binding. actives 4.4% (n = 390,000). Potency, µM (series often up to 114 µM), for inactives: at the highest dose activity change, negative = inhibition, hits mostly inhibitors. O75164; further: on the % scale 0 is the no-effect control and ±100 the full control effect; nearly all actives have a fitted effect of over 50% in size
Target sequence (O75164 whole entry, looked up, the tested form may be a part): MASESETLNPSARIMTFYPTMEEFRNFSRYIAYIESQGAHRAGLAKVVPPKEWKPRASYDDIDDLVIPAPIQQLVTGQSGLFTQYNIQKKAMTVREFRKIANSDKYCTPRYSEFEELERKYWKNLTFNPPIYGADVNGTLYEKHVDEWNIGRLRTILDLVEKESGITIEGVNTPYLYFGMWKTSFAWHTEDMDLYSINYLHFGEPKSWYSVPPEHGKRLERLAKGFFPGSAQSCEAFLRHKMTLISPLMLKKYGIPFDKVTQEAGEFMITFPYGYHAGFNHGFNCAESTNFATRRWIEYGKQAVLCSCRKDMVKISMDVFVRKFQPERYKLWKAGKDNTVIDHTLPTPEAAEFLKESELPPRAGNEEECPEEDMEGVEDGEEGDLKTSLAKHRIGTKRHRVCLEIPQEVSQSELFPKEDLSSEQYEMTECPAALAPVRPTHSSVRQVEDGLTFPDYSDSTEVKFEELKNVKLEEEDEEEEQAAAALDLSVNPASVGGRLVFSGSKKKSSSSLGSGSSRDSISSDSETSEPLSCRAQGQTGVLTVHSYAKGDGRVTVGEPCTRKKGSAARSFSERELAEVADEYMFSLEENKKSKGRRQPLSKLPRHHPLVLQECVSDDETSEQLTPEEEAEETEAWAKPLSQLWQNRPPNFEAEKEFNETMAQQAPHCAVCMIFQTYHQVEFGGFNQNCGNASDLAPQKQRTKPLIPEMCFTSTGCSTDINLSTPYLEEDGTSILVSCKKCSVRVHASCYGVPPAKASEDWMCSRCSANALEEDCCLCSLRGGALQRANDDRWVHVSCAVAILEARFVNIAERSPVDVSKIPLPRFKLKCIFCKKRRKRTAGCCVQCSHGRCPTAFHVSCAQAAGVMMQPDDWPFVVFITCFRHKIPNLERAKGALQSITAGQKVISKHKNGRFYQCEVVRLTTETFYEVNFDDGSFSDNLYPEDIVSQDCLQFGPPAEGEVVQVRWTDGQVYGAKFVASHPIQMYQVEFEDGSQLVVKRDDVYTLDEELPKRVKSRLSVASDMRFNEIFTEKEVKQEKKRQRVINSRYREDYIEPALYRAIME
PLK1 PBD block: inhibitors of human PLK1 polo-box domain binding | P53350 | Plk1 PBD binding of FITC phosphopeptide, fluorescence polarization | Potency, µM, without a hit: max response, negative = inhibition, hits mostly inhibitors | actives 2.8% (n = 360,000) | AID 720504; further: series mostly up to about 57 µM; on the % scale 0 is the no-effect control and ±100 the full control effect; nearly all actives have a fitted effect of over 65% in size
G9a inh: inhibitors of human histone lysine methyltransferase G9a; actives 8.8% (n = 350,000); AID 504332; Q96KQ7; G9a H3K9 monomethylation, AlphaScreen, 2 h; Potency, µM (titrated, usually from 102 µM), without a hit: at the top dose activity, negative = inhibition, actives largely listed as inhibitors; further: on the % scale 0 is the no-effect control and ±100 the full control effect; nearly all actives have a fitted effect of over 75% in size
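G9a (20 nM) was preincubated 15 min with compound, then reacted 2 h at room temperature with 500 nM biotin-H3K9 peptide and 20 µM SAM. Monomethyl-H3K9 detected by AlphaScreen using anti-H3K9me1 antibody.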
HP1b binding inh: HP1-beta chromodomain-methylated histone interaction inhibition; P83916; AlphaScreen HP1-beta / biotin-H3K9me3 peptide binding; Potency, µM (top dose mostly 114 µM), for inactives: at the top dose activity change, negative = inhibition, most hits filed as inhibitors; actives 0.56% (n = 390,000); AID 540317; further: nearly all actives have a fitted effect of over 70% in size
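AlphaScreen: HP1-beta (50 nM) preformed 30 min with biotin-H3(1-18)K9me3 peptide (50 nM) in PBS pH 7.4, 0.01% Tween-20. Compound added for 30 min at RT, then streptavidin donor/nickel chelate acceptor beads (10 ug/mL) for 30 min.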
VDR inhibitor: inhibitors of human vitamin D receptor. VDR-SRC2-3 peptide fluorescence polarization, 2 h. Potency, µM, without a hit: max response, negative = inhibition, most hits filed as inhibitors. actives 0.93% (n = 400,000). AID 504847; further: on the % scale 0 is the no-effect control and ±100 the full control effect
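Inhibition of the VDR/SRC2-3 peptide interaction is quantified by fluorescence polarization. Compounds (23 nl, pintool) incubate with the reagents for 2 hours at ambient room temperature.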
* marks the source's active call; other numbers are inactive results; ! = repeats disagree; [ ] = dose if it differs, or a comment. An excerpt weighted towards active compounds, which were near 11% of everything screened. The call rests on the fitted dose curve; in most records, active means well fitted curve in the direction sought with a large enough effect; inconclusive means small, poorly fitted or top-dose-only effect, or another doubt; inactive means no such curve, though single readings can be large; an effect the other way counts as inactive or inconclusive. Potency means the concentration at half of the fitted maximal effect.

CC1CC(C)CN(C(=O)Cn2ncc3c([nH]c4ccccc43)c2=O)C1 (stereo not drawn) was read as BAZ2B block -6%[57.1 µM], JMJD2A Tudor 25µM*, PLK1 PBD block 24µM*, G9a inh 16%, HP1b binding inh -5% and VDR inhibitor -24%.
CCc1nnc(NC(=O)Cn2nc(-c3ccccc3OC)ccc2=O)s1 was read as BAZ2B block 16%, JMJD2A Tudor -13%, PLK1 PBD block -10%, G9a inh -11%[12.7 µM], HP1b binding inh 15% and VDR inhibitor 0%.
Screening O=C(CSc1ccccn1)N/N=C/c1cc([N+](=O)[O-])ccc1O returned BAZ2B block 45µM*, JMJD2A Tudor inconclusive, PLK1 PBD block -4%, G9a inh -4%[12.7 µM], HP1b binding inh 59% and VDR inhibitor -7%.
`NC(CSC1(c2ccc(Cl)cc2)c2ccccc2-c2ccccc21)C(=O)O` (stereo not drawn) gave JMJD2A Tudor -19%, PLK1 PBD block -18%, HP1b binding inh 26% and VDR inhibitor -6%.
`CC(=O)c1c(O)c(C)c(O)c2c1OC1=CC(=O)C(C(C)=O)C(=O)C12C` (stereo not drawn) gave VDR inhibitor -3%.
For CC(C)c1ccc(C(=O)N2CCCCC2c2cc(C(=O)Nc3ccncc3)no2)cc1 (stereo not drawn) the results were PLK1 PBD block -1%.
Screening Cc1cc(=O)[nH]c(N/N=C/c2ccc(N(C)C)cc2)n1 returned BAZ2B block -19%, JMJD2A Tudor 25µM*, PLK1 PBD block -24%, G9a inh -1%, HP1b binding inh -8% and VDR inhibitor 0%.
CCOc1ccc(-n2cc(-c3ccccc3)c3c(N4CCOCC4)ncnc32)cc1 was read as BAZ2B block 25µM*, JMJD2A Tudor -24%, PLK1 PBD block -6%, G9a inh inconclusive, HP1b binding inh 25% and VDR inhibitor 3%.
O=C(Nc1nc(-c2ccccc2)cs1)c1ccc(Br)o1 was read as BAZ2B block -30%, JMJD2A Tudor -31%, PLK1 PBD block 30µM*, G9a inh inconclusive, HP1b binding inh inconclusive and VDR inhibitor inconclusive.
Screening O=C1OCCC1Sc1nnc(-c2ccccc2)o1 (stereo not drawn) returned BAZ2B block -2%, JMJD2A Tudor -13%, PLK1 PBD block -8%, G9a inh 2%, HP1b binding inh 24% and VDR inhibitor 0%.
Cc1ccc2c(c1C)NC(C(=O)O)C1CC=CC21 (stereo not drawn) was read as BAZ2B block 7.1µM*, JMJD2A Tudor 7.9µM*, PLK1 PBD block 19µM*, G9a inh 8.9µM*, HP1b binding inh 11µM* and VDR inhibitor 25%.
`CN(C)c1ccc(NC(=O)c2sc(SCC(=O)Nc3nccs3)nc2N)cc1` gave BAZ2B block 40µM*, JMJD2A Tudor inconclusive, PLK1 PBD block -11%, G9a inh inconclusive, HP1b binding inh inconclusive and VDR inhibitor -2%.
Screening Cc1nc(C)c(C(=O)OCC(=O)NCCc2ccc(S(N)(=O)=O)cc2)s1 returned BAZ2B block -4%, JMJD2A Tudor -14%, PLK1 PBD block -2%, G9a inh 1%[12.7 µM], HP1b binding inh 16% and VDR inhibitor -7%.
For CN(C)C(=O)CCSc1nnc(-c2ccco2)o1 the results were BAZ2B block 4%, JMJD2A Tudor -9%, PLK1 PBD block 0%, G9a inh -5%, HP1b binding inh 34% and VDR inhibitor -1%.
For CC1CCC(C(C)C)C(OCC(O)CNC(C)C)C1 (stereo not drawn) the results were BAZ2B block -2%, JMJD2A Tudor 5%[11.4 µM], PLK1 PBD block -1%, G9a inh -4%, HP1b binding inh 55% and VDR inhibitor -1%.
COc1ccccc1NC(=O)CSc1nc(-c2ccc(C(C)(C)C)cc2)c(C#N)c(=O)[nH]1 was read as BAZ2B block 79µM*, JMJD2A Tudor -34%, G9a inh -51%[59 µM], HP1b binding inh 26% and VDR inhibitor 3%.
Cc1nc2ccc(NC(=O)COc3ccccc3C)cc2s1 was read as BAZ2B block 5%, JMJD2A Tudor -18%, PLK1 PBD block 1%, G9a inh 45µM*, HP1b binding inh 29% and VDR inhibitor 9%.
COc1ccc(C2NN=C(c3c[nH]c4ccccc34)C2O)cc1 (stereo not drawn) was read as BAZ2B block inconclusive, JMJD2A Tudor inconclusive, PLK1 PBD block -25%, G9a inh 22µM*, HP1b binding inh 0% and VDR inhibitor -5%.
`CC1(C)CC(=O)C=C(Nc2ccc(C(=O)O)c(O)c2)C1` gave BAZ2B block -1%, JMJD2A Tudor -8%, PLK1 PBD block -3%, G9a inh -4%, HP1b binding inh 23% and VDR inhibitor -4%.
Screening CC(C)(C)NC(=O)C(c1cccs1)N(Cc1ccc(F)cc1)C(=O)c1csnn1 (stereo not drawn) returned BAZ2B block -1%, JMJD2A Tudor inconclusive, PLK1 PBD block 27µM*, HP1b binding inh -3% and VDR inhibitor -1%.
Screening Cc1c(C)n(CCC#N)c2ccccc12 returned BAZ2B block inconclusive, JMJD2A Tudor inconclusive, PLK1 PBD block -6%, G9a inh -12%[59 µM], HP1b binding inh -13% and VDR inhibitor 9%.
Screening COc1ccccc1C(c1nnnn1CCc1ccccc1)N1CCCCCC1 (stereo not drawn) returned BAZ2B block 10%, JMJD2A Tudor -5%, PLK1 PBD block -5%, G9a inh -5%[12.7 µM], HP1b binding inh 36% and VDR inhibitor 8%.
For COc1ccccc1N1CCN(CCCCOc2cccc3ccccc23)CC1 the results were BAZ2B block 35µM*, JMJD2A Tudor inconclusive, PLK1 PBD block 4%, G9a inh 45µM*, HP1b binding inh -19% and VDR inhibitor -5%.
O=C(COC(=O)/C=C/c1ccccc1[N+](=O)[O-])NC1CC1 was read as BAZ2B block -4%, JMJD2A Tudor inconclusive, PLK1 PBD block 17µM*, G9a inh 13%[12.7 µM], HP1b binding inh -17% and VDR inhibitor 71µM*.
Screening O=C(CCN1CCC(c2ccccc2)C1)c1cccs1 (stereo not drawn) returned BAZ2B block -4%, JMJD2A Tudor -13%, PLK1 PBD block 21µM*, G9a inh inconclusive, HP1b binding inh 5% and VDR inhibitor inconclusive.
Screening Cc1c(NS(=O)(=O)c2ccccc2)cc(Cl)c(O)c1C returned BAZ2B block -9%, JMJD2A Tudor 89µM*, PLK1 PBD block 4%, G9a inh inconclusive, HP1b binding inh inconclusive and VDR inhibitor -8%.
C/C(=N\NC(=O)C1(C)CC1(Br)Br)c1ccc([N+](=O)[O-])cc1 (stereo not drawn) was read as BAZ2B block -1%, JMJD2A Tudor -9%, PLK1 PBD block -16%, G9a inh 20%[59 µM], HP1b binding inh 30% and VDR inhibitor 5%.
